Experiment [1] in a line: small molecules captured by biotinylated probe aFSTL3 – biochemical, small-molecule microarray, fluorescence 635/667, stem cell growth factor project, primary screen (AID 1064).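 Further: measures binding of the biotinylated anti-FSTL3 antibody to printed compounds.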 The settings on record: higher = more signal.
Experiment [2] in a line: binders from COS7 lysate, DM2A8 probe, primary screen, torsin A project, cell lysate, small-molecule microarray, fluorescence 635/667 (AID 1065). The conditions noted are these: higher = more signal, COS7 lysate expressing mutant human TOR1A.
Experiment [3] is described as follows: small molecules captured by biotinylated probe aFGF2 – biochemical, small-molecule microarray, fluorescence 635/667, stem cell growth factor project, primary screen (AID 1067).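 Further: measures binding of biotinylated aFGF2 protein to printed compounds on slides; z-score merges feature fluorescence and signal-to-noise across triplicate slides.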 The conditions noted are these: higher = more signal.
Experiment [4] can be described thus: small molecules captured by biotinylated probe aFGF10 – biochemical, small-molecule microarray, fluorescence 635/667, stem cell growth factor project, primary screen (AID 1071).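 Further: score merges 667 nm spot intensity and signal to noise from triplicate slides.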 The conditions noted are these: higher = more signal.
Experiment [5] concerns the target Neurogenic locus notch homolog protein 2 (Homo sapiens) (UniProt Q04721). Briefly: small molecules binding Notch2 protein – biochemical, small-molecule microarray, 635 nm fluorescence, stem cell growth factors, primary screen (AID 1073). The settings on record: higher = more signal.
Experiment [6] deals with Pro-neuregulin-1, membrane-bound isoform (Homo sapiens) (UniProt Q02297). Briefly: small molecules binding neuregulin-1 protein – biochemical, small-molecule microarray, fluorescence 635/667, psychiatric disease protein project, primary screen (AID 1075).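 Further: score combines 667 nm spot fluorescence with signal to noise.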 The settings on record: NRG1 binding, 635 nm fluorescence, higher = more signal.
Sequence of Pro-neuregulin-1, membrane-bound isoform (Homo sapiens) (Q02297 whole entry, looked up, the tested form may be a part, canonical isoform): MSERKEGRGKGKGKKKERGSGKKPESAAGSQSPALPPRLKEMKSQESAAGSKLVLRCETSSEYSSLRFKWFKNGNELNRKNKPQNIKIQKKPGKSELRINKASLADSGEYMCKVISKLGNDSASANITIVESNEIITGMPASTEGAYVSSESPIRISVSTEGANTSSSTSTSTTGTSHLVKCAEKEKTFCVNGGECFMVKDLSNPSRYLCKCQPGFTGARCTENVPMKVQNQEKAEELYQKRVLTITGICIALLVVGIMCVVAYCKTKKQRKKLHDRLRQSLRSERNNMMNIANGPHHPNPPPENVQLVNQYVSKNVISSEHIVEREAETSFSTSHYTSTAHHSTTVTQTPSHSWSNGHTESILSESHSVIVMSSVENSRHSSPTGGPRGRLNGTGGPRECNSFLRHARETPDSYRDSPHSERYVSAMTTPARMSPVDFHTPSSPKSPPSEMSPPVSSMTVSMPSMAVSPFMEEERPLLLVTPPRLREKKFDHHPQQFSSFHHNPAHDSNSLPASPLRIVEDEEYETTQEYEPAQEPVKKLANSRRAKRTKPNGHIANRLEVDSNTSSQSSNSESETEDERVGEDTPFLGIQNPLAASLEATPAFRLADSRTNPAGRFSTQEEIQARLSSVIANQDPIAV
Experiment [7] has as its system Neuregulin-1 EGF-like domain. The experiment in a line: small molecules binding NRG1 EGF domain – biochemical, small-molecule microarray, 635 nm fluorescence, primary screen (AID 1081).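 Further: binding of the protein to compounds printed on small-molecule microarray slides.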 The settings on record: higher = more signal.
Experiment [8] can be described thus: FRG1 expression reporter modulators in myotubes – cell-based, C2C12 myotubes, firefly/Renilla luciferase, luminescence, FRG1 inhibition for FSHD, primary screen (AID 1084). The settings on record: FRG1 promoter luciferase, higher = more signal, called active from +8 up or from −8 down.
A short description of experiment [9]: small molecules captured by biotinylated probe aFST – biochemical, small-molecule microarray, fluorescence 635/667, stem cell growth factor project, primary screen (AID 1086).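 Further: score merges 667 nm fluorescence with signal-to-noise of each printed compound spot.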 The settings on record: higher = more signal.
The nature of experiment [10]: binders of probe aHhip on microarray, primary screen, stem cell growth factor project, biochemical, small-molecule microarray, fluorescence 635/667 (AID 1087).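 Further: score merges spot fluorescence at 667nm with spot signal to noise ratio.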 The settings on record: higher = more signal.
Experiment [11] deals with PRMT1 (protein arginine N-methyltransferase 1). Briefly: small molecules binding arginine methyltransferase PRMT1 – biochemical, small-molecule microarray, 635 nm fluorescence, primary screen (AID 1088).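 Further: binding of Prmt1 protein to compounds spotted on small-molecule microarray slides.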 The settings on record: higher = more signal.
Experiment [12] can be described thus: growth effects on S. cerevisiae YJM789 – YJM789 clinical isolate, OD600, 24 h, basal, primary screen (AID 1089).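 Further: growth of clinical yeast isolate S. cerevisiae YJM 789 seeded 1000 cells per well; test concentration not given here.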 The conditions noted are these: higher = more signal, called active from +8 up or from −8 down.
A short description of experiment [13]: S. pombe growth modifiers, basal conditions – strain 972, OD600, 24 h, no modulator, primary screen (AID 1090).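 Further: basal condition with compound alone and no growth modifier present; test concentration not given here.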 The settings on record: S. pombe 972 growth, higher = more signal, called active from +8 up or from −8 down.
The nature of experiment [14]: budding yeast growth modifiers under rapamycin – strain BY4716, OD600, 96 h, primary screen (AID 1091). Further: test concentration not given here. The settings on record: S. cerevisiae BY4716 + rapamycin, higher = more signal, called active from +8 up or from −8 down.
In experiment [15] the target is Torsin-1A-interacting protein 2 (Homo sapiens) (UniProt Q8NFQ8). The experiment in a line: small molecules binding lysate-expressed LULL1 – cell lysate, human LULL1 lysate, 635/667 nm fluorescence, primary screen (AID 1092).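 Further: probe is lysate of COS7 cells overexpressing human LULL1; score merges per-feature 667 nm fluorescence with signal-to-noise.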 The conditions noted are these: small-molecule microarray, hLULL1 lysate binding, 635 nm fluorescence; higher = more signal.
Sequence of Torsin-1A-interacting protein 2 (Homo sapiens) (Q8NFQ8 whole entry, looked up): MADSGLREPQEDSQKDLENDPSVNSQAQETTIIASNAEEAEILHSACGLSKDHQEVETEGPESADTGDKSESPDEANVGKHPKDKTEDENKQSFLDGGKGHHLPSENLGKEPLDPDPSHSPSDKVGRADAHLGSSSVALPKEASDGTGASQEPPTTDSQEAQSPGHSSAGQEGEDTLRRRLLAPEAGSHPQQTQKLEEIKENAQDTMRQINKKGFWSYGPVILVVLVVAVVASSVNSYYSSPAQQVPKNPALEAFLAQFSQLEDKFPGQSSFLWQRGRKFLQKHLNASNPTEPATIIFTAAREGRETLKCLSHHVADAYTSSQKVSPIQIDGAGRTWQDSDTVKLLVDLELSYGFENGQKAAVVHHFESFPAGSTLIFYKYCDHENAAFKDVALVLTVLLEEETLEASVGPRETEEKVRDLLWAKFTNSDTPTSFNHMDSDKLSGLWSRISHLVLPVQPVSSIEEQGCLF
A short description of experiment [16]: optical density change of DRC41 E. coli – strain DRC41, OD650, 24 h, E. coli filamentation project, primary screen (AID 1093).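 Further: MC1000 strain lacking acrAB efflux and sulA so SOS filamentation is blocked; test concentration not given here.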 The conditions noted are these: E. coli DRC41 growth, higher = more signal, called active from +8 up or from −8 down.
Experiment [17] is described as follows: probe aLefty2 binding to arrayed compounds – biochemical, biotinylated probe, 635/667 nm fluorescence, primary screen (AID 1094).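 Further: score merges spot fluorescence near 667 nm with spot signal-to-noise ratio.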 The conditions noted are these: small-molecule microarray, higher = more signal.
Experiment [18] concerns Noggin (protein binding on small-molecule microarray). Briefly: small molecules binding Noggin protein – biochemical, 635/667 nm fluorescence, primary screen (AID 1095).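 Further: score merges 667 nm feature fluorescence with signal to noise over triplicate slides.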 The settings on record: 635 nm fluorescence, higher = more signal.
The target of experiment [19] is Neurogenic locus notch homolog protein 3 (Homo sapiens) (UniProt Q9UM47). The experiment in a line: small molecules binding NOTCH3 protein – biochemical, 635/667 nm fluorescence, primary screen (AID 1096). The settings on record: small-molecule microarray, 635 nm fluorescence, higher = more signal.
Experiment [20] can be described thus: probe aEGFR binding to arrayed compounds – biochemical, biotinylated probe, 635/667 nm fluorescence, primary screen (AID 1097).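 Further: probe is a biotinylated anti-EGFR antibody binding compounds printed on slides; score combines fluorescence near 667 nm and signal to noise of each spot.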 The conditions noted are these: small-molecule microarray, higher = more signal.

Activity calls are given as the source filed them.

Sequence of Neurogenic locus notch homolog protein 2 (Homo sapiens) (Q04721 whole entry, looked up, canonical isoform): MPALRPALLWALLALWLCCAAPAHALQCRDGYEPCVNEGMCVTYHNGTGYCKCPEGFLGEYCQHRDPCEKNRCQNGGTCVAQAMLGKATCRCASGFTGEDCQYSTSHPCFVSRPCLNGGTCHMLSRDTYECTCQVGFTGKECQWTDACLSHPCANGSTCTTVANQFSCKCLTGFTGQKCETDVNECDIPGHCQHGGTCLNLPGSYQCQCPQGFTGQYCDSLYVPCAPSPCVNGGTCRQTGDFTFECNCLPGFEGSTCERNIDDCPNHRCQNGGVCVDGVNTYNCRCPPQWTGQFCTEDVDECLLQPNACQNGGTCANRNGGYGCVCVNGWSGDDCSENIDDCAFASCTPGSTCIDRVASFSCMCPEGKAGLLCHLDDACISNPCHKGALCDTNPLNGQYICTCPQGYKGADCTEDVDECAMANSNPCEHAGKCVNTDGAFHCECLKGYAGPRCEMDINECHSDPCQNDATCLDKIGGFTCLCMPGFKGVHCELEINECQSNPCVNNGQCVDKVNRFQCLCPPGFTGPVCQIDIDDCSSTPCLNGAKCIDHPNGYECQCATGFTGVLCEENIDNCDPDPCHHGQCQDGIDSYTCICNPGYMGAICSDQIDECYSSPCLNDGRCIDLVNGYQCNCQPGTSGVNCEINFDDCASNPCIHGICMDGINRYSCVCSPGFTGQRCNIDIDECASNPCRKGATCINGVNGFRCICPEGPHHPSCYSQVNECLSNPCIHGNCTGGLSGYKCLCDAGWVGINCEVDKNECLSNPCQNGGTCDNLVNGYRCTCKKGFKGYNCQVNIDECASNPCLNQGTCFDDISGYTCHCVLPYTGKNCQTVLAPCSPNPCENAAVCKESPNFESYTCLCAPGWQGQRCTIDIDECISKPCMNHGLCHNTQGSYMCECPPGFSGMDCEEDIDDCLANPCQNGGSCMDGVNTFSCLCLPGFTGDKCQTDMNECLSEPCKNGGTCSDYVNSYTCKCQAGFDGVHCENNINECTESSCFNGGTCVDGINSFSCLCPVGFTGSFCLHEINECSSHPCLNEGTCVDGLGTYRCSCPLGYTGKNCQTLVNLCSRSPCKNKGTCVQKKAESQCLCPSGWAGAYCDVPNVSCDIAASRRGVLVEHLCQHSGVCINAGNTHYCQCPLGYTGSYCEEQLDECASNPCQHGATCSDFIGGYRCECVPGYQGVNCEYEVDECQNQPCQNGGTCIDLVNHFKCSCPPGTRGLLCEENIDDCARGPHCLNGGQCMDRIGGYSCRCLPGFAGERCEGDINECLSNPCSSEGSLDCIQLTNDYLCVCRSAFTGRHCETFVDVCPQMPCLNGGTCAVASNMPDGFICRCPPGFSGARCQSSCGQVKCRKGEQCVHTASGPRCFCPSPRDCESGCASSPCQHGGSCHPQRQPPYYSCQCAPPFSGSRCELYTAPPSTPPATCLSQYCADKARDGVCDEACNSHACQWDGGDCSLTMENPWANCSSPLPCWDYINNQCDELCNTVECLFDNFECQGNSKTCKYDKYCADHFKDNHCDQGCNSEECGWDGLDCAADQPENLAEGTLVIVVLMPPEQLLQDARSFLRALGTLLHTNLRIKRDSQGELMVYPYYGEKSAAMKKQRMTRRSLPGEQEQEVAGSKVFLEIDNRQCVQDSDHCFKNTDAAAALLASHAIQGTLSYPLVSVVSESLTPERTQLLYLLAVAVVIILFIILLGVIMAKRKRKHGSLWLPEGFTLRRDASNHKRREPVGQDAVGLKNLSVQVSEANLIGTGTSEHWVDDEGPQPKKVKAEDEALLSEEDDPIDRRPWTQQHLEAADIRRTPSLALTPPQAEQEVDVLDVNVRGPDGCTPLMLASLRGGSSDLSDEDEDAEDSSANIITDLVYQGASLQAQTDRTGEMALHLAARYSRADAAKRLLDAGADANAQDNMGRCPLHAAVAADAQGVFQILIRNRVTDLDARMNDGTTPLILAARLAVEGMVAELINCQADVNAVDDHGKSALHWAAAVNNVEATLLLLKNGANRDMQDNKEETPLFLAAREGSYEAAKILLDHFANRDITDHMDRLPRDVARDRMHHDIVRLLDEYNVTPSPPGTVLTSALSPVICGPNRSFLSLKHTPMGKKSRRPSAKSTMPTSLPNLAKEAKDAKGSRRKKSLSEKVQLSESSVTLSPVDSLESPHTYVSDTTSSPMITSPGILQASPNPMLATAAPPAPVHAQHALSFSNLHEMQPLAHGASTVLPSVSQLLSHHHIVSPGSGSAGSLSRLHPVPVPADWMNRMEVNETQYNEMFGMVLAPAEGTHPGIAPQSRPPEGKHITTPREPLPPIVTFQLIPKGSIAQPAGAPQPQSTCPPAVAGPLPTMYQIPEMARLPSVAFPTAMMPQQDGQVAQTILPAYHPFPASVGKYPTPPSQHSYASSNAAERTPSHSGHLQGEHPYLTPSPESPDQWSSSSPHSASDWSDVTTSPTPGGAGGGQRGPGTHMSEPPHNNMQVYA

With `COCCCNC(=O)[C@@H]1c2ccccc2C(=O)N(C2CCCCC2)[C@H]1c1ccc(CO)cc1`, the composite z-score in experiment [1] was 0.503; in [2], -0.763; in experiment [3], -0.105; in experiment [4] it was -0.564; in experiment [5], -1.03; in [6], 1.2. Further, the composite z-score in experiment [7] was 1.45; in experiment [9], -0.341; in [10], -0.236; in [11] it was -0.158; in experiment [15] it was 2.86; in experiment [17], -0.018. Also, the values for the composite z-score in experiment [18], in experiment [19] and in experiment [20] were -0.597, -0.47 and -0.257, respectively. For the same compound, the z-score was -0.108 (inactive) in experiment [8]; -0.0916 (inactive) in experiment [12]; -0.769 (inactive) in [13]; -0.285 (inactive) in [14]; 0.216 (inactive) in [16].
In the case of `CCOC(=O)C[C@H]1[C@H](OC(=O)c2cc3ccccc3oc2=O)[C@@H](NC(=O)C2CCCCC2)c2cc(OCCCO)ccc2N1C(=O)Cc1ccc(OC)cc1`, the composite z-score in experiment [1] was -0.0716; in [2], 0.714; in experiment [3] it was 0.0066; in [4] it was 0.65; in experiment [5], 0.54; in [6], 0.052. In addition, the composite z-score in experiment [7] was 0.72; in experiment [9], 0.352; in experiment [10], -0.201; in experiment [11], 0.466; in [15], 0.727; in experiment [17] it was 0.0424. In addition, the composite z-score was 0.909 in experiment [18], 0.894 in [19] and -0.0623 in [20]. Also, the z-score was 0.198 (inactive) in experiment [8]; 0.248 (inactive) in [12]; 0.222 (inactive) in experiment [13]; -0.295 (inactive) in [14]; -0.723 (inactive) in [16].
Regarding `O=C1O[C@@H](c2ccccc2)[C@@H](c2ccccc2)N2[C@@H](c3ccc(O)cc3)[C@]3(C(=O)Nc4ccc(C#CC5=CCCCC5)cc43)[C@@H](C(=O)N3CCCCCCC3)[C@H]12`, the composite z-score was determined as 2.95 in experiment [1]; 0.905 in experiment [2]; 0.347 in [3]; 0.294 in [4]; 0.861 in experiment [5]; 0.705 in experiment [6]. The composite z-score came to 1.3 in experiment [7]; 2.44 in experiment [9]; 0.271 in experiment [10]; 1.54 in experiment [11]; 3.44 in experiment [15]; 1.22 in experiment [17]. For the same compound, the composite z-score came out at 1.16 in experiment [18], 1.02 in [19] and 0.465 in [20]. For the same compound, the z-score in experiment [8] was -1.38 (inactive); in experiment [12] it was -1.67 (inactive); in [13], -0.604 (inactive); in [14], 0.694 (inactive); in experiment [16], 1.09 (inactive).
`COC(=O)c1ccc([C@H](NC(=O)c2ccccc2)[C@]2(C)C[C@H]2C2CCCCC2)cc1`: the composite z-score in [1] is 0.735; in experiment [2], -0.678; in experiment [3], 0.056; in experiment [4], 0.172; in [5], 1.22; in experiment [6], 1.18. Moreover, the composite z-score in experiment [7] was 0.678; in experiment [9] it was 0.86; in [10], 0.245; in experiment [11], 0.0232; in experiment [15], 3.03; in experiment [17] it was 0.223. In addition, the composite z-score was -0.178 in experiment [18], 1.05 in [19] and -0.116 in [20]. The z-score was -1 (inactive) in experiment [8]; 0.696 (inactive) in experiment [12]; 1.52 (inactive) in experiment [13]; -1.23 (inactive) in [14]; -1.38 (inactive) in experiment [16].
Regarding `CO[C@H]1O[C@H](CO)[C@@H](OC(=O)Nc2ccc(C(F)(F)F)cc2)[C@H](OC(=O)Nc2ccccc2-c2ccccc2)[C@@H]1OC(=O)Nc1ccccc1-c1ccccc1`, the composite z-score was 0.433 in experiment [1]; 1.65 in experiment [2]; -0.0262 in [3]; 0.94 in [4]; 1.56 in [5]; 1.77 in experiment [6]. Moreover, the composite z-score in experiment [7] is 1.29; in experiment [9], 1.32; in experiment [10], -0.146; in [11], 1.54; in [15], 2.4; in experiment [17], 0.33. Also, the values for the composite z-score in [18], in [19] and in experiment [20] were 1.32, 1.02 and 0.0752, respectively. The z-score in [8] was -0.228 (inactive); in experiment [12], 0.94 (inactive); in [13] it was 1.25 (inactive); in [14], 4.92 (inactive); in experiment [16], 0.193 (inactive).
